Measurements as given in the supplement of paper PMC10037445.
The full ranking holds about 2,900 compounds; the median of “NF-kB SEAP reporter activity, fold change vs agonist alone” is about 0.99, and the highest 2% start at about 2.6. The sample as a whole holds a higher share of the highest values than the screen did.

What was measured:
[1] = system: RAW-Dual; experiment: NF-kB SEAP reporter activity, fold change vs agonist alone; higher = enhanced NF-kB activity; settings: library stock concentration (final ~1000-fold dilution): 10 mM
Procedure, shortened: (§1)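 Library stock was pin-tooled at 50 nL into 384-well plates of RAW-Dual macrophages (50,000 cells/well, DMEM), followed 1 h later by a PRR agonist, and the cells were kept at 37 °C, 5% CO2. Supernatant collected after 20 hours was read for IRF by QuantiLuc luminescence and for NF-κB by QuantiBlue absorbance at 620 nm. Reporter activity is fold change over agonist-alone wells, and a well counted as cytotoxic when its IncuCyte confluency was below 70% of agonist controls in both mask sets.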

[2] = system: RAW-Dual; experiment: NF-kB SEAP reporter activity, fold change vs agonist alone; cytotoxicity flag (confluency mask): cytotoxic (confluency <70% of control); higher = enhanced NF-kB activity
Procedure, shortened: as §1

[3] = system: RAW-Dual; experiment: NF-kB SEAP reporter activity, fold change vs agonist alone; cytotoxicity flag (confluency mask): not cytotoxic; higher = enhanced NF-kB activity
Procedure, shortened: as §1

[4] = cytotoxicity flag (confluency mask): cytotoxic (confluency <70% of control), agonist: Imiquimod (TLR7) […]
[5] = cytotoxicity flag (confluency mask): cytotoxic (confluency <70% of control), agonist: MPLA (TLR4) […]
[6] = agonist: ODN 1826 (TLR9) 0.5 ug/mL
[7] = agonist: Pam2CSK4 (TLR2/6) 0.1 ug/mL
[8] = agonist: Pam3CSK4 (TLR2/1) 0.1 ug/mL
[9] = cytotoxicity flag (confluency mask): not cytotoxic, agonist: MPLA (TLR4) […]
[10] = cytotoxicity flag (confluency mask): not cytotoxic, agonist: Imiquimod (TLR7) […]

CCc1ccc(OCc2ccccc2C(=O)Nc2ccc3nc(C)cc(N)c3c2)cc1.Cl
NF-kB SEAP reporter activity [1, 4]: 0.265
NF-kB SEAP reporter activity [1, 5]: 0.216

CCc1ccc(OCc2ccccc2C(=O)Nc2ccc3nc(C)cc(N)c3c2)cc1.Cl (library stock concentration (final ~1000-fold dilution): 10 mM)
NF-kB SEAP reporter activity ([2]; agonist: LPS (TLR4) 0.1 ug/mL): 0.212
NF-kB SEAP reporter activity [2, 6]: 0.198
NF-kB SEAP reporter activity [2, 7]: 0.0939
NF-kB SEAP reporter activity [2, 8]: 0.336

CCCN1CCCCC1C(=O)Nc1c(C)cccc1C (stereo not drawn)
NF-kB SEAP reporter activity [1, 9]: 1.09

CCCN1CCCCC1C(=O)Nc1c(C)cccc1C (stereo not drawn) (library stock concentration (final ~1000-fold dilution): 10 mM)
NF-kB SEAP reporter activity ([3]; agonist: LPS (TLR4) 0.1 ug/mL): 1.03
NF-kB SEAP reporter activity [3, 6]: 1.03
NF-kB SEAP reporter activity [3, 7]: 0.952
NF-kB SEAP reporter activity [3, 8]: 1.06

Cc1ccc(C(=O)N(CCCN)C(c2nc3cc(Cl)ccc3c(=O)n2Cc2ccccc2)C(C)C)cc1 (stereo not drawn)
NF-kB SEAP reporter activity [1, 4]: 1.41
NF-kB SEAP reporter activity [1, 5]: 0.878

Cc1ccc(C(=O)N(CCCN)C(c2nc3cc(Cl)ccc3c(=O)n2Cc2ccccc2)C(C)C)cc1 (stereo not drawn) (library stock concentration (final ~1000-fold dilution): 10 mM)
NF-kB SEAP reporter activity ([2]; agonist: LPS (TLR4) 0.1 ug/mL): 0.331
NF-kB SEAP reporter activity [2, 6]: 0.254
NF-kB SEAP reporter activity [2, 7]: 0.0886
NF-kB SEAP reporter activity [2, 8]: 0.27

COC1C(=O)C2(C)C(OC)CC3OCC3(OC(C)=O)C2C(OC(=O)c2ccccc2)C2(O)CC(OC(=O)C(O)C(NC(=O)OC(C)(C)C)c3ccccc3)C(C)=C1C2(C)C (stereo not drawn)
NF-kB SEAP reporter activity [1, 10]: 1.57
NF-kB SEAP reporter activity [1, 9]: 1.25

COC1C(=O)C2(C)C(OC)CC3OCC3(OC(C)=O)C2C(OC(=O)c2ccccc2)C2(O)CC(OC(=O)C(O)C(NC(=O)OC(C)(C)C)c3ccccc3)C(C)=C1C2(C)C (stereo not drawn) (library stock concentration (final ~1000-fold dilution): 10 mM)
NF-kB SEAP reporter activity ([3]; agonist: LPS (TLR4) 0.1 ug/mL): 1.71
NF-kB SEAP reporter activity [3, 6]: 1.2
NF-kB SEAP reporter activity [3, 7]: 1.01
NF-kB SEAP reporter activity [3, 8]: 0.912

Cc1cccc(Nc2nc(-c3ccncc3)cs2)c1
NF-kB SEAP reporter activity [1, 10]: 1.89
NF-kB SEAP reporter activity [1, 9]: 2.08

O=C(NCc1cccc(O)c1)Nc1nc(-c2ccncc2)cs1
NF-kB SEAP reporter activity [1, 10]: 1.3
NF-kB SEAP reporter activity [1, 9]: 1.45

Cc1cccc(Nc2nc(-c3ccncc3)cs2)c1 (library stock concentration (final ~1000-fold dilution): 10 mM)
NF-kB SEAP reporter activity ([3]; agonist: LPS (TLR4) 0.1 ug/mL): 2.85
NF-kB SEAP reporter activity [3, 6]: 1.3
NF-kB SEAP reporter activity [3, 7]: 0.662
NF-kB SEAP reporter activity [3, 8]: 1

Oc1ccc(Nc2nc(-c3ccc(Cl)cc3)cs2)cc1
NF-kB SEAP reporter activity [1, 10]: 0.665
NF-kB SEAP reporter activity [1, 9]: 0.836

O=C(NCc1cccc(O)c1)Nc1nc(-c2ccncc2)cs1 (library stock concentration (final ~1000-fold dilution): 10 mM)
NF-kB SEAP reporter activity ([3]; agonist: LPS (TLR4) 0.1 ug/mL): 1.01
NF-kB SEAP reporter activity [3, 6]: 1.21
NF-kB SEAP reporter activity [3, 7]: 1.24
NF-kB SEAP reporter activity [3, 8]: 1.88

Oc1ccc(Nc2nc(-c3ccc(Cl)cc3)cs2)cc1 (library stock concentration (final ~1000-fold dilution): 10 mM)
NF-kB SEAP reporter activity ([3]; agonist: LPS (TLR4) 0.1 ug/mL): 0.311
NF-kB SEAP reporter activity [3, 6]: 0.27
NF-kB SEAP reporter activity [3, 7]: 0.227
NF-kB SEAP reporter activity [3, 8]: 0.157

CCCOc1ccc(S(=O)(=O)NCCC2CCCN2C)cc1-c1nc(=O)c2c([nH]1)c(CCC)nn2C (stereo not drawn)
NF-kB SEAP reporter activity [1, 10]: 1.42
NF-kB SEAP reporter activity [1, 9]: 1.28

CCCOc1ccc(S(=O)(=O)NCCC2CCCN2C)cc1-c1nc(=O)c2c([nH]1)c(CCC)nn2C (stereo not drawn) (library stock concentration (final ~1000-fold dilution): 10 mM)
NF-kB SEAP reporter activity ([3]; agonist: LPS (TLR4) 0.1 ug/mL): 1.02
NF-kB SEAP reporter activity [3, 6]: 0.517
NF-kB SEAP reporter activity [3, 7]: 0.99
NF-kB SEAP reporter activity [3, 8]: 1.14

COc1cc(F)c(F)c(Nc2ccc(I)cc2F)c1NS(=O)(=O)C1(CC(O)CO)CC1 (stereo not drawn) (library stock concentration (final ~1000-fold dilution): 10 mM)
NF-kB SEAP reporter activity ([3]; agonist: LPS (TLR4) 0.1 ug/mL): 1.01
NF-kB SEAP reporter activity [3, 6]: 0.915
NF-kB SEAP reporter activity [3, 7]: 0.342
NF-kB SEAP reporter activity [3, 8]: 0.427

COc1cc(F)c(F)c(Nc2ccc(I)cc2F)c1NS(=O)(=O)C1(CC(O)CO)CC1 (stereo not drawn)
NF-kB SEAP reporter activity [1, 10]: 0.885
NF-kB SEAP reporter activity [1, 9]: 0.968

Cl.Cl.Fc1ccc(C(c2ccc(F)cc2)N2CCN(C/C=C/c3ccccc3)CC2)cc1
NF-kB SEAP reporter activity [1, 10]: 1.99
NF-kB SEAP reporter activity [1, 9]: 1.65

Cl.Cl.Fc1ccc(C(c2ccc(F)cc2)N2CCN(C/C=C/c3ccccc3)CC2)cc1 (library stock concentration (final ~1000-fold dilution): 10 mM)
NF-kB SEAP reporter activity ([3]; agonist: LPS (TLR4) 0.1 ug/mL): 2.45
NF-kB SEAP reporter activity [3, 6]: 1.44
NF-kB SEAP reporter activity [3, 7]: 0.829
NF-kB SEAP reporter activity [3, 8]: 1.09

COC12C(COC(N)=O)C3=C(C(=O)C(C)=C(N)C3=O)N1CC1NC12 (stereo not drawn)
NF-kB SEAP reporter activity [1, 10]: 1.82
NF-kB SEAP reporter activity [1, 9]: 1.79

COC12C(COC(N)=O)C3=C(C(=O)C(C)=C(N)C3=O)N1CC1NC12 (stereo not drawn) (library stock concentration (final ~1000-fold dilution): 10 mM)
NF-kB SEAP reporter activity ([3]; agonist: LPS (TLR4) 0.1 ug/mL): 2.79
NF-kB SEAP reporter activity [3, 6]: 2.71
NF-kB SEAP reporter activity [3, 7]: 1.89
NF-kB SEAP reporter activity [3, 8]: 3.31

CCN(CC)CCNC(=O)c1c(C)[nH]c(/C=C2/C(=O)Nc3ccc(-c4csc(-c5ccccc5)n4)cc32)c1C
NF-kB SEAP reporter activity [1, 4]: 1.35
NF-kB SEAP reporter activity [1, 5]: 1.55

CCN(CC)CCNC(=O)c1c(C)[nH]c(/C=C2/C(=O)Nc3ccc(-c4csc(-c5ccccc5)n4)cc32)c1C (library stock concentration (final ~1000-fold dilution): 10 mM)
NF-kB SEAP reporter activity ([2]; agonist: LPS (TLR4) 0.1 ug/mL): 0.882
NF-kB SEAP reporter activity [2, 6]: 0.397
NF-kB SEAP reporter activity [2, 7]: 0.37
NF-kB SEAP reporter activity [2, 8]: 0.645

COc1ccc(NC(=O)c2ccc(C(=N)N(C)C)cc2)c(C(=O)Nc2ccc(Cl)cn2)c1.O=C(O)/C=C\C(=O)O (library stock concentration (final ~1000-fold dilution): 10 mM)
NF-kB SEAP reporter activity ([3]; agonist: LPS (TLR4) 0.1 ug/mL): 0.955
NF-kB SEAP reporter activity [3, 6]: 0.994
NF-kB SEAP reporter activity [3, 7]: 1.1
NF-kB SEAP reporter activity [3, 8]: 1.06

COc1ccc(NC(=O)c2ccc(C(=N)N(C)C)cc2)c(C(=O)Nc2ccc(Cl)cn2)c1.O=C(O)/C=C\C(=O)O
NF-kB SEAP reporter activity [1, 9]: 0.953

COc1cc2c(Oc3ccc4[nH]c(C)cc4c3F)ncnc2cc1OCCCN1CCCC1
NF-kB SEAP reporter activity [1, 4]: 1.98
NF-kB SEAP reporter activity [1, 5]: 1.96

COc1cc2c(Oc3ccc4[nH]c(C)cc4c3F)ccnc2cc1OCC1(N)CC1.Cl.Cl
NF-kB SEAP reporter activity [1, 4]: 1.53
NF-kB SEAP reporter activity [1, 5]: 1.89

COc1cc2c(Oc3ccc4[nH]c(C)cc4c3F)ncnc2cc1OCCCN1CCCC1 (library stock concentration (final ~1000-fold dilution): 10 mM)
NF-kB SEAP reporter activity ([2]; agonist: LPS (TLR4) 0.1 ug/mL): 0.671
NF-kB SEAP reporter activity [2, 6]: 0.212
NF-kB SEAP reporter activity [2, 7]: 1.03
NF-kB SEAP reporter activity [2, 8]: 1.37

COc1cc2c(Oc3ccc4[nH]c(C)cc4c3F)ncnc2cc1OCCCN1CCCC1.O=C(O)/C=C\C(=O)O
NF-kB SEAP reporter activity [1, 5]: 2.65

COc1cc2c(Oc3ccc4[nH]c(C)cc4c3F)ccnc2cc1OCC1(N)CC1.Cl.Cl (library stock concentration (final ~1000-fold dilution): 10 mM)
NF-kB SEAP reporter activity ([2]; agonist: LPS (TLR4) 0.1 ug/mL): 1.7
NF-kB SEAP reporter activity [2, 6]: 0.29
NF-kB SEAP reporter activity [2, 7]: 1.17
NF-kB SEAP reporter activity [2, 8]: 1.74

COc1cc2c(Oc3ccc4[nH]c(C)cc4c3F)ncnc2cc1OCCCN1CCCC1.O=C(O)/C=C\C(=O)O (library stock concentration (final ~1000-fold dilution): 10 mM)
NF-kB SEAP reporter activity ([2]; agonist: LPS (TLR4) 0.1 ug/mL): 2.81
NF-kB SEAP reporter activity [2, 6]: 0.402
NF-kB SEAP reporter activity [2, 7]: 1.61
NF-kB SEAP reporter activity [2, 8]: 1.15
